GLP-1R agonist: qHTS of GLP-1 Receptor Agonists; Potency, µM (doses to about 45.6 µM), for inactives: at the top dose activation, actives largely listed as activators; 380,000 tested, 0.007% active; Glucagon-like peptide 1 receptor (Homo sapiens), P43220; HEK293 GLP-1R CRE-luciferase, luminescence, 4-6 h; cells express a hypersensitive GLP-1R form; AID 624172, 2012; note: % of control where 0% means no effect
Target sequence (P43220 whole entry, looked up): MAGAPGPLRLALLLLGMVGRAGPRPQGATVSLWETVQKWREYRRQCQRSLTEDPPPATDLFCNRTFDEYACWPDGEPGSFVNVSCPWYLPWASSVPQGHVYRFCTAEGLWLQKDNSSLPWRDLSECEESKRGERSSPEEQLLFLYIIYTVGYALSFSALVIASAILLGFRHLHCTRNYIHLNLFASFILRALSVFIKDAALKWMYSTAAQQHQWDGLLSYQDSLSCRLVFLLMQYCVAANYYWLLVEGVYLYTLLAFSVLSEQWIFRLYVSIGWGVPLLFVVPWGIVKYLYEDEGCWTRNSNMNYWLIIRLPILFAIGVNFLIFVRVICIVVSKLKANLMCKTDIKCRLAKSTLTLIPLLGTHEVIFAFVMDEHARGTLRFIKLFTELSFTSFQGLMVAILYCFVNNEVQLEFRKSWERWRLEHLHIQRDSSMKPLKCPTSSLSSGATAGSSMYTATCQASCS
S2 tox: Viability Counterscreen for Primary qHTS for Inhibitors of ATXN expression; S2 cells (HEK-293 line with an ATXN2-luciferase reporter) viability, CellTiter-Fluor protease fluorescence, 24 h; Potency, µM (top dose mostly 56.7 µM), usual class: cytotoxic; 400,000 tested, 0.49% active; AID 651635, 2014; note: nearly all actives have a fitted effect of over 40% in size
TGFb SMAD3 inh: qHTS for Inhibitors of TGF-b | 410,000 tested, 1.2% active | HepG2 CAGA-GFP TGF-b/SMAD3 reporter, GFP fluorescence, 18 h; TGF-beta stimulated, 500 pg/mL final | Potency, µM (highest dose often 46.1 µM), inactives show top-dose activity, negative = inhibition, actives largely listed as inhibitors; note: % is set by controls: 0 for no effect and ±100 for the full control effect; nearly all actives have a fitted effect of over 65% in size
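Smad-responsive CAGA-GFP expression was quantified in HEPG2 cells exposed to compounds and 500 pg/mL final TGF-beta for 18 h at 37 degrees C; unstimulated wells defined full inhibition.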
HepG2 tox: qHTS for Inhibitors of TGF-b: Cytotox Counterscreen. HepG2 CAGA-GFP viability, ATP luminescence, 18 h. 410,000 tested, 0.76% active. AID 588856, 2011. Potency, µM (highest dose often 46.1 µM), for inactives: at the highest dose activity change, negative = cytotoxicity, actives largely listed as cytotoxic
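HepG2 CAGA-GFP cells (1000/well, DMEM with 1% FBS) received compound, then TGF-beta at 500 pg/mL final, and were incubated 18 hours at 37 degrees C. Viability was read by CellTiter-Glo luminescence. Media-only wells were set as complete cell-killing and DMSO as no toxicity.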
GLP1R inv ag: qHTS of GLP-1 Receptor Inverse Agonists (Inhibition Mode). Glucagon-like peptide 1 receptor (Homo sapiens), P43220. HEK293 GLP-1R CRE-luciferase, luminescence, 24 h; GLP-1R form is constitutively active. Potency, µM (doses to about 38.3 µM), without a hit: top-dose activity change, negative = inhibition, most hits filed as inhibitors. 410,000 tested, 1.6% active. AID 624417, 2012; note: % is set by controls: 0 for no effect and ±100 for the full control effect; nearly all actives have a fitted effect of over 55% in size
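qHTS in 1536-well format: reporter HEK293 cells expressing constitutive GLP-1R activity in DMEM + 10% Nu serum, 24 hr with compounds at 37 deg C, luminescence read after 12 min with detection reagent.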
ATXN2 expr inh: Primary qHTS for Inhibitors of ATXN expression. HEK-293 ATXN2-luciferase reporter, luminescence, 24 h. Potency, µM (top dose mostly 57 µM), inactives show top-dose activity change, negative = inhibition, hits mostly inhibitors. 360,000 tested, 0.72% active; note: % is set by controls: 0 for no effect and ±100 for the full control effect; nearly all actives have a fitted effect of over 55% in size
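qHTS (up to 57 uM final) was run with 24 h compound exposure of reporter cells at 37 °C. Each well was multiplexed: SteadyGlo luminescence measured ATXN2-luciferase expression after a fluorogenic Gly-Phe-AFC viability readout (25 uM final).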
* = called active by the depositor; i = inactive; ? = inconclusive; . = not tested or not shown; [ ] = another dose, or the depositor's remark. Compounds with a hit are over-represented: about 3.7% of the library has one in this group of screens. Calls come from the whole dose curve; as a rule, active = well fitted curve in the direction sought with a large enough effect; inconclusive = small, poorly fitted or top-dose-only effect, or another doubt; inactive = no such curve, though single readings can be large; an effect the other way counts as inactive or inconclusive. Potency is the fitted concentration of half-maximal effect.

SMILES | GLP-1R agonist | S2 tox | TGFb SMAD3 inh | HepG2 tox | GLP1R inv ag | ATXN2 expr inh
CC(=O)N[C@@H](CO)C(=O)N[C@@H](CC(=O)O)C(=O)N[C@@H](CCCCN)C(=O)N1CCC[C@H]1C(=O)O | . | i | . | . | . | 3%
O=C(COc1ccc(/C=N/NS(=O)(=O)c2ccccc2)cc1)NCc1ccccc1 | -8% | ? | 17% | 14% | -9% | -7%
Cc1cc(C)n(-c2nc(Nc3ccccc3C(F)(F)F)nc(-n3nc(C)cc3C)n2)n1 | -34% | ? | ? | 1% | ? | 22µM*
CC(C)C(=O)NCC1CCC2(CCN(Cc3ccc(-c4cccc(Cl)c4)o3)CC2)O1 (stereo not given) | . | i | . | . | . | .
Cc1cccc(-n2nnnc2S(C)(=O)=O)c1 | . | 11µM* | ? | 6.3µM* | ? | ?
COc1ccc(-c2cc(C(=O)Nc3sc4c(c3C#N)CCCC4)c3ccccc3n2)cc1 | 1% | i | -18% | -18% | 0% | 3%
Cc1c(C(=O)NCC(C)C)sc2ncnc(NCC3CCCO3)c12 (stereo not given) | . | i | . | . | . | .
CCOc1ccc(CN2C(=O)c3ccccc3Sc3ccc(C(=O)NCCCN4CCOCC4)cc32)cc1 | -7% | i | ? | -33% | 13µM* | -30%
Oc1ccc(C[C@@H]2CNCCN2CCc2cc(C(F)(F)F)cc(C(F)(F)F)c2)cc1 | 5% | ? | ? | -93% | ? | 20µM*
Cc1cccc2sc(N(CCCN(C)C)C(=O)c3ccc(C(=O)c4ccccc4)cc3)nc12 | 4% | ? | ? | -84% | 5µM* | ?
Cc1ccc(F)c(C2C3C=CCC(c4ccccc4)C3C(=O)N2Cc2ccccc2)c1 (stereo not given) | . | . | 13µM* | -60% | . | .
CC(C)Oc1cc(F)ccc1-c1cc(C(=O)Nc2cccc(C(F)(F)F)c2)[nH]n1 | -3% | 28µM* | ? | -38% | ? | ?
O=C(Cn1nnc(-c2ccc(CN3CCOCC3)cc2)n1)Nc1nc(-c2ccccc2)cs1 | 1% | i | 13µM* | -44% | -7% | -10%
COc1ccc(NCc2cc3cc4c(cc3n(CC(=O)Nc3cc(C)ccc3C)c2=O)OCCO4)cc1 | -3% | i | -1% | 3% | -1% | -7%
O=C1OC2C(O)C(O)OC2C1O (stereo not given) | 2% | . | . | . | . | .
COC(=O)c1c(OCc2ccccn2)cc(=O)n2c1CCN(C(=O)c1cc(C(C)C)nn1C)CC2 | . | i | . | . | . | .
COc1ccc(N2CCN(S(=O)(=O)c3ccc4c(c3)CC(C)N4C(C)=O)CC2)cc1 (stereo not given) | . | . | -24% | -12% | -14% | .
Cc1cc(C)n(CC(O)Cn2c3ccc(Cl)cc3c3cc(Cl)ccc32)c(=O)n1 (stereo not given) | -7% | ? | ? | -87% | ? | 32µM*
CC(C)Oc1ccc(C(=O)Nc2nc3ccccc3[nH]2)cc1 | 1% | i | 2% | -21% | 1.1µM* | 4.5µM*
COc1ccc(N(Cc2ccccc2)C(=O)c2nc(S(C)(=O)=O)ncc2Cl)cc1 | . | . | 2µM* | -109% | 10µM* | .
COc1ccc(CCNc2ncnc3c2c(-c2ccccc2)cn3-c2ccc(Cl)cc2)cc1OC | . | . | -14% | -7% | -3% | .
COc1ccc(S(=O)(=O)N2CCCCCC2)cc1C(=O)N(C)CC(=O)Nc1ccc(Cl)c(Cl)c1 | 4% | i | -17% | -7% | 10µM* | ?
N=c1c2c(-c3ccccc3)c(-c3ccccc3)n(Cc3ccccc3)c2ncn1CCCn1ccnc1 | -56% | . | ? | -137% | 7.9µM* | ?
CCN(CC)CCNC(=O)CSc1c2c(nc3cc(Cl)ccc13)CCCC2 | -12% | . | 18µM* | -79% | ? | .
CC(=O)c1ccccc1-c1ccc2c(c1)CC(CNC(=O)c1ccnc(Cl)c1)O2 (stereo not given) | . | i | . | . | . | .
SMILES | GLP-1R agonist | S2 tox | TGFb SMAD3 inh | HepG2 tox | GLP1R inv ag | ATXN2 expr inh
O=C(Nc1ccccn1)c1csc2c1CCCC2 | 17% | i | -19% | -15% | 0% | 57%
CN1N=C(C(=O)N2CCOc3ccc(CN4CCCC(C(=O)c5cccnc5)C4)cc3C2)CCC1=O (stereo not given) | . | i | . | . | . | .
O=S(=O)(Nc1cccc(C(F)(F)F)c1)c1ccc(-c2cnc(C3CC3)o2)cc1 | . | ? | ? | 13µM* | ? | ?
CCN(CC)CCn1c(=N)n(CC(=O)c2ccc(Br)s2)c2ccccc21 | 20% | . | ? | -149% | 2.8µM* | ?
CC(C)(C)Sc1ccc2nc3c(n2c1)CCCC3 | ? | i | 0% | -29% | 10µM* | 20%
N#C/C(=C/c1ccc(F)cc1)C(N)=S | 1% | i | 9% | 0% | 1% | -23%
Cc1nc2ccccc2n1/N=C/c1ccc([N+](=O)[O-])s1 | 5% | . | 6.3µM* | -62% | 3% | 21µM*
Cc1ccccc1NC(=O)OCc1cccnc1Sc1ccc(Cl)cc1 | 4% | i | 1% | -3% | -25% | -8%
CCCCOCCOc1nc(-c2ccc(C(=O)O)c(F)c2)sc1C | . | . | . | . | . | 30%
CCOC(=O)/C=C/C(=O)Nc1cccc([N+](=O)[O-])c1 | -27% | ? | 11µM* | 13µM* | ? | ?
O=C(O)c1cccc(COc2ccccc2Cl)c1 | -26% | i | 0% | -27% | -42% | 0.71µM*
Cc1ccc(/C=C2\SC(=S)N(CC(=O)Nc3cccnc3)C2=O)cc1 | 0% | i | 18% | 1% | 19% | 1%[11.3 µM]
O=C(Cn1c(SCC(=O)Nc2ccc(F)cc2)nc2ccccc21)NCc1ccc(Cl)cc1 | . | ? | 13µM* | -98% | ? | -27%
Cc1cc(C)c(S(=O)(=O)Nc2ccc(-c3ccc(N4CCCCC4)nn3)cc2)c(C)c1 | . | ? | -20% | -26% | ? | 11%
O=C(Nc1ccc(F)cc1F)c1cc2c(=O)n3ccccc3nc2s1 | . | i | 6% | -7% | 14% | 15%
COc1ccc(NC(=O)C2CCN(S(=O)(=O)c3c(C)noc3/C=C/c3cccs3)CC2)cc1Cl | . | . | -2% | 4% | -17% | .
CC(C)=CCNc1ncnc2c1ncn2[C@@H]1O[C@H](CO)[C@@H](O)[C@H]1O | . | ? | . | . | . | -24%
CNc1c(Cl)cc(/C=C2\C=Cc3ccccc32)cc1Cl | . | . | -17% | -38% | . | .
CO/N=C\CC(=O)Nc1ccc(Oc2ccccc2)cc1 | 10% | i | -3% | -21% | 1.3µM* | -3%
